Experimental findings from PubChem BioAssay (NCATS) are described below.

Records with an inconclusive call do not appear. Activity calls are given as the source filed them. Calls follow the shape of the dose curve; as a rule, active = well fitted curve in the direction sought with a large enough effect; inconclusive = small, poorly fitted or top-dose-only effect, or another doubt; inactive = no such curve, though single readings can be large; an effect the other way counts as inactive or inconclusive.

Experiment [1] can be described thus: Quantitative High-Throughput drug screen in 47 multiple myeloma cell lines against the NCATS MIPE library collection: Karpas25_ECACC cell viability assay (AID 1918968; also: nearly all actives have a fitted effect of over 35% in size). Put shortly:
(§1)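 Myeloma cells (500 per well) were exposed to MIPE 4.0 compounds by pin transfer and incubated 48 hours at 37C, 5% CO2. Viability was read as ATP by CellTiter-Glo luminescence, normalised to DMSO (100%) and media-only (0%) wells.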

Experiment [2] is described as follows: Quantitative High-Throughput drug screen in 47 multiple myeloma cell lines against the NCATS MIPE library collection: KMS27_JCRB cell viability assay (AID 1918970). Also: nearly all actives have a fitted effect of over 30% in size. Particulars: KMS27 myeloma cells, CellTiter-Glo ATP viability, 48 h; viability (% of DMSO): at 45.8 µM (top of the series). The essentials:
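Luminescent ATP read-out (CellTiter-Glo, 5 min at room temperature) after 48 h compound exposure of 500 KMS27_JCRB cells per well; DMSO wells define full viability and media-only wells zero.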
A general note: Cellular ATP, detected with luciferase, serves as a proxy for viable cell number.

A short description of experiment [3]: Quantitative High-Throughput drug screen in 47 multiple myeloma cell lines against the NCATS MIPE library collection: KMS12BM_JCRB cell viability assay (AID 1918971). Also: nearly all actives have a fitted effect of over 35% in size. The essentials:
(§2)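 CellTiter-Glo luminescence (ATP) after 48 h compound exposure, 37C/5% CO2; 500 cells/well; MIPE 4.0 approved/investigational drugs pinned in; DMSO = 100%, media only = 0% viability.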

The nature of experiment [4]: Quantitative High-Throughput drug screen in 47 multiple myeloma cell lines against the NCATS MIPE library collection: KMS12PE_JCRB cell viability assay (AID 1918972). Also: nearly all actives have a fitted effect of over 30% in size. The essentials: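 Luminescent ATP measurement with CellTiter-Glo gives viability, scaled between DMSO-only wells (100%) and media-only wells (0%). Cells, 500 per well, faced library compounds for 48 hours at 37C.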

A short description of experiment [5]: Quantitative High-Throughput drug screen in 47 multiple myeloma cell lines against the NCATS MIPE library collection: KMS26_JCRB cell viability assay (AID 1918975). Also: nearly all actives have a fitted effect of over 45% in size. The essentials: as §2
Experiment [6] is described as follows: Quantitative High-Throughput drug screen in 47 multiple myeloma cell lines against the NCATS MIPE library collection: MMM1_PLB cell viability assay (AID 1918976). Also: nearly all actives have a fitted effect of over 35% in size. Put shortly: (§3)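 qHTS format: cells plated (500/well), pin-dosed with MIPE 4.0 compounds, kept 48 h at 37 °C. Readout was CellTiter-Glo luminescence, median RLU.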
Experiment [7] in a line: Quantitative High-Throughput drug screen in 47 multiple myeloma cell lines against the NCATS MIPE library collection: NCIH929_DSMZ cell viability assay (AID 1918978). Also: nearly all actives have a fitted effect of over 35% in size. The essentials:
as §3

Experiment [8] is described as follows: Quantitative High-Throughput drug screen in 47 multiple myeloma cell lines against the NCATS MIPE library collection: MOLP8_DSMZ cell viability assay (AID 1918977). Also: nearly all actives have a fitted effect of over 45% in size. Put shortly: as §3
A short description of experiment [9]: Quantitative High-Throughput drug screen in 47 multiple myeloma cell lines against the NCATS MIPE library collection: KMS21BM_JCRB cell viability assay (AID 1918974). The note with it: ATP luminescence, 48 h; viability: at 45.8 µM (top of the series). The essentials:
as §1

The nature of experiment [10]: Quantitative High-Throughput drug screen in 47 multiple myeloma cell lines against the NCATS MIPE library collection: KMS20_JCRB cell viability assay (AID 1918973). Also: nearly all actives have a fitted effect of over 45% in size. Put shortly: as §1
Potency is read from the fitted curve at half-maximal effect.

Consider `COC1CCC(C(=O)c2ccc3nc4c(cc3c2)CCCO4)CC1` (stereo not drawn), for which the Potency was 18.7 µM (active) in experiment [1]; 18.7 µM (active) in [2]; 20.9 µM (active) in experiment [3]; 14.8 µM (active) in experiment [4]; 23.5 µM (active) in [5]; 2.64 µM (active) in experiment [6]. Also, in experiment [7], the Potency was 23.5 µM (active).

Regarding `O=c1[nH]c(=O)n([C@H]2C[C@@H](O)[C@@H](CO)O2)cc1I`, the Potency entry in experiment [1], in [2], in experiment [3], in [5], in experiment [8] and in [7] was “inactive” throughout. Moreover, the Potency in [4] is 1.48 µM (active).

For `CCN1C[C@H](C)n2c(c(O)c3c(=O)n(Cc4ccc(F)c(Cl)c4)nc(C(=O)NC)c32)C1=O`, the Potency result in experiment [1], in experiment [2], in experiment [4], in experiment [9] and in experiment [5] was “inactive” each time. Moreover, in [6], the Potency was 2.64 µM (active).

Take `O=C(c1ccc(C(=O)N2CCC(N3CCCC3)CC2)c(Nc2ccccc2)c1)N1CCC(N2CCCC2)CC1`: the Potency result in experiment [1], in [2], in experiment [4], in [10], in [9] and in experiment [8] was “inactive” in each case. Further, the Potency entry in experiment [7] was “inactive”.

Take `CC1CCN(c2cc(N3CCN(C)CC3)ccc2NC(=O)c2cc(C#N)c[nH]2)CC1`: the Potency result in [1], in experiment [2], in experiment [4], in [10] and in experiment [7] was “inactive” in each case. Further, the Potency in experiment [6] is 23.5 µM (active).

On to `COc1cc2nccc(Oc3ccc(NC(=O)Nc4cc(C)on4)c(Cl)c3)c2cc1OC`, for which the Potency in experiment [1] was 20.9 µM (active); in experiment [3] it was 23.5 µM (active); in [5] it was 16.6 µM (active); in experiment [6] it was 23.5 µM (active). The Potency result in experiment [2] is “inactive”.

For the compound `COc1ccc(-c2cc(=O)c3c(O)cc(O[C@@H]4O[C@H](CO[C@@H]5O[C@@H](C)[C@H](O)[C@@H](O)[C@@H]5O)[C@@H](O)[C@H](O)[C@@H]4O)cc3o2)cc1O`, the Potency in experiment [1] was 11.8 µM (active); in experiment [5], 20.9 µM (active); in experiment [7] it was 9.35 µM (active). Moreover, the Potency result in experiment [2], in experiment [4] and in experiment [8] was “inactive” in each case.

In the case of `CC[C@H]1OC(=O)[C@H](C)[C@@H](O[C@H]2C[C@@](C)(OC)[C@@H](O)[C@H](C)O2)[C@H](C)[C@@H](O[C@@H]2O[C@H](C)C[C@H](N(C)C)[C@H]2O)[C@](C)(O)C[C@H](C)C(=NOCOCCOC)[C@H](C)[C@@H](O)[C@]1(C)O`, the Potency result in [1], in experiment [2], in experiment [4], in experiment [10] and in experiment [7] was “inactive” each time.

As to `C=C1c2cccc(O)c2C(O)=C2C(=O)[C@@]3(O)C(O)=C(C(N)=O)C(=O)[C@@H](N(C)C)[C@@H]3[C@@H](O)[C@H]12`, the Potency in experiment [1] is 14.8 µM (active); in experiment [5] it was 4.69 µM (active). In addition, the Potency entry in experiment [2], in experiment [4] and in experiment [7] was “inactive” each time.

Consider `CC(C)(C)c1nc(-c2cccc(NS(=O)(=O)c3c(F)cccc3F)c2F)c(-c2ccnc(N)n2)s1`, for which the Potency in [1] was 5.26 µM (active); in experiment [2], 16.6 µM (active); in experiment [4] it was 1.87 µM (active); in experiment [9] it was 2.35 µM (active); in [8] it was 5.9 µM (active); in [7] it was 7.43 µM (active). Also, the Potency result in experiment [5] was “inactive”.

`C[C@@H]1[C@H](C)CC[C@]2(C(=O)O)CC[C@]3(C)C(=CC[C@@H]4[C@@]5(C)CC[C@H](O)C(C)(C)[C@H]5CC[C@]43C)[C@@H]12`: the Potency entry in [1], in experiment [2] and in experiment [7] was “inactive” in each case. Also, the Potency was 19.1 µM (active) in experiment [3], 19.1 µM (active) in experiment [5] and 21.5 µM (active) in experiment [6].

On to `CC(C)N(CCCNC(=O)Nc1ccc(C(C)(C)C)cc1)C[C@H]1O[C@@H](n2cc(Br)c3c(N)ncnc32)[C@H](O)[C@H]1O`, for which the Potency in experiment [1] was 14.8 µM (active); in experiment [10], 5.26 µM (active); in experiment [5], 26.4 µM (active); in experiment [6], 18.7 µM (active); in experiment [8], 18.7 µM (active); in experiment [7] it was 23.5 µM (active). For the same compound, the Potency entry in experiment [2] and in experiment [4] was “inactive” each time.

`CC(C)n1c(C=C[C@H](O)C[C@H](O)CC(=O)O)c(-c2ccc(F)cc2)c2ccccc21`: the Potency in [1] was 14.8 µM (active); in experiment [2], 3.72 µM (active); in experiment [4] it was 3.32 µM (active); in experiment [9], 29.6 µM (active); in experiment [8], 2.96 µM (active); in experiment [7], 13.2 µM (active).

For `Cc1nc(NC(=O)N2CCC[C@@H]2C(N)=O)sc1-c1csc(C(C)(C)C)n1`, the Potency in [1] is 5.9 µM (active); in experiment [2], 2.35 µM (active); in [4], 4.69 µM (active); in experiment [10], 2.64 µM (active); in [9], 1.05 µM (active); in experiment [5] it was 1.18 µM (active). The results for the Potency in [8] and in experiment [7] were 0.166 µM (active) and 0.833 µM (active), respectively.

As to `NC(=O)c1ncn([C@@H]2O[C@H](CO)[C@@H](O)[C@@H]2O)n1`, the Potency result in [1], in [2], in [4], in experiment [10], in experiment [9] and in [5] was “inactive” throughout. For the same compound, in experiment [7], the Potency entry was “inactive”.

As to `CCC(=O)OCC(=O)[C@@]1(OC(=O)CC)[C@@H](C)C[C@@H]2[C@H]3CCC4=CC(=O)C=C[C@]4(C)[C@@]3(F)[C@@H](O)C[C@@]21C`, the Potency was 0.118 µM (active) in experiment [1], 4.18 µM (active) in [2], 10.5 µM (active) in experiment [4] and 2.64 µM (active) in experiment [9]. In addition, the Potency entry in [7] is “inactive”.

For `CS(=O)(=O)c1ccc(C2=C(c3ccccc3)C(=O)OC2)cc1`, the Potency entry in [1], in [2], in experiment [3], in experiment [10], in [5] and in experiment [8] was “inactive” each time. For the same compound, the Potency result in experiment [7] was “inactive”.

With `CCN1CCN(c2ccc(Nc3cc(N(C)C(=O)Nc4c(Cl)c(OC)cc(OC)c4Cl)ncn3)cc2)CC1`, the Potency is 18.7 µM (active) in [1], 16.6 µM (active) in experiment [3] and 2.09 µM (active) in experiment [10]. Also, the Potency result in experiment [2] and in experiment [7] was “inactive” throughout.

With `CC1=C[C@@H]2[C@@H]([C@@H](O)C[C@@]3(C)[C@H]2C[C@@H](C)[C@]3(O)C(=O)CO)[C@@]2(C)Cc3cnn(-c4ccccc4)c3C=C12`, the Potency in experiment [1] is 0.0083 µM (active); in experiment [3], 18.7 µM (active); in experiment [6], 20.9 µM (active). The Potency entry in experiment [2] is “inactive”.

Consider `C[C@@H]1C[C@H]2[C@@H]3CCC4=CC(=O)C=C[C@]4(C)[C@@]3(F)[C@@H](O)C[C@]2(C)[C@@]1(O)C(=O)CO`, for which the Potency in [1] is 0.0526 µM (active). The Potency result in [2], in [4], in [5], in [8] and in experiment [7] was “inactive” each time.
